In PubChem BioAssay AID777 (Sanford-Burnham Center for Chemical Genomics, 2007):
In all, about 96,000 compounds went through this assay and about 19,000 (20%) were called active. Only a sample is shown. A number with no mark means an inactive call.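 The calls were made as follows: active = blocking of liver enzyme CYP2C9 beyond about 50% at 5 µM (limit read from the data); inactive = the rest.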

What follows are molecules tested against Cytochrome P450 2C9 (Homo sapiens) (UniProt P11712) (assay: blockers of cytochrome P450 2C9 activity – biochemical, luminescence, ADME assay, primary screen (AID 777)). Conditions: CYP2C9 Supersomes, luciferin-H conversion, at 5 µM, stronger effect = higher value.
Chain of Cytochrome P450 2C9 (Homo sapiens) (P11712 whole entry, looked up): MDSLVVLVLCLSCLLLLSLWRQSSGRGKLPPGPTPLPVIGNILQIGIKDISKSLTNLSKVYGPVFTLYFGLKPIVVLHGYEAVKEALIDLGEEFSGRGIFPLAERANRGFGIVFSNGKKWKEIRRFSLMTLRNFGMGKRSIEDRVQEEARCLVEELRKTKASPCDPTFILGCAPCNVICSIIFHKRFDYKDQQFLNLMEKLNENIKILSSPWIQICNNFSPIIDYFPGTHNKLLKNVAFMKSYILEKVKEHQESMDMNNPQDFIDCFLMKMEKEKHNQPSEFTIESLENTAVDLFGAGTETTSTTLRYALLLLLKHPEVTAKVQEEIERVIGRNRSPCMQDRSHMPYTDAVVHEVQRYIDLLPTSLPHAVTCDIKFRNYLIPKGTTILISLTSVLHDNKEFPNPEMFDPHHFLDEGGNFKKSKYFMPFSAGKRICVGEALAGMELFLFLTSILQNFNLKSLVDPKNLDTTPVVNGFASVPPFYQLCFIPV

SMILES | inhibition
CN1CCCc2cc(C#N)c(=O)[nH]c21 | 45.5%
COC(=O)C1=C(C)NC2=C(C(=O)c3ccccc32)C1c1ccc(-c2ccc(C(=O)O)cc2)o1 (stereo unspecified) | 97.3% (active)
CCN(CC)Cc1csc2ccc(Br)cc12 | -14.3%
Cc1ccc(CNC(=O)CN2CCN(Cc3ccc(Cl)cc3)C2=O)cc1 | 17.5%
COc1ccc(NC(=O)COC(=O)Cn2c(C)nc3ccccc32)cc1OC | -9.8%
COc1ccc(C(C#N)Nc2ccc(C)cc2)cc1 (stereo unspecified) | -0.6%
CCOc1ccc(S(=O)(=O)N2CCCCCC2)c2ccccc12 | -48.8%
CCC(C)NC(=O)C1CCCN(C(=O)NC2CCCCC2)C1 (stereo unspecified) | 19.9%
COC(=O)CN(c1cccc(C(C)=O)c1)S(C)(=O)=O | 40.7%
Cn1c(=O)c2[nH]c(NCC3CCCO3)nc2n(-c2ccccc2)c1=O (stereo unspecified) | 10.1%
O=C(CN(CC1CCCO1)C(=O)CNS(=O)(=O)c1ccccc1)NCc1ccccc1 (stereo unspecified) | 2.4%
COc1ccc(S(=O)(=O)N2CCCCC2)cc1Br | -115%
FC(F)(F)c1cc(-c2ccco2)nc(NCc2ccc(Cl)cc2)n1 | 97.5% (active)
Cc1onc(-c2ccccc2)c1C(=O)N1CCOCC1 | -1.3%
CCC(C)(C)c1ccc(Oc2ccc(NC(=O)COC(=O)C3=COCCO3)cc2)cc1 | 76.1% (active)
CCOC(=O)C1CCN(C(=O)CSc2cc(=O)n(C)c3ccccc23)CC1 | 18.3%
O=C(NC1=NCCS1)[C@H](Cc1ccccc1)N1C(=O)c2ccccc2C1=O | 85.9% (active)
ONC(=Nc1ccccc1)c1ccccc1Cl | 2.1%
CCOC(=O)C1=C(C)NC(C)=C(C(=O)OCC)C1C1=COCCO1 | 77.4% (active)
O=C(c1ccccc1-c1ccccc1)N1CCOCC1 | 5%
Cc1cc(C)c2cc(CN(Cc3cccs3)Cc3nnnn3CC3CCCO3)c(=O)[nH]c2c1 (stereo unspecified) | 75.5% (active)
CC(=O)N1CCN(c2cccc(C)c2C)CC1 | -8.6%
COc1ccccc1C(=O)C(O)c1ccccc1OC (stereo unspecified) | -2.8%
O=C(O)CSCc1ccc(C(=O)O)o1 | 13.1%
COc1ccc(-c2[nH]nc3c2C(c2ccncc2)C(C#N)=C(N)O3)cc1 (stereo unspecified) | -13%
Cc1ccnc(N2CCCC(C(=O)Nc3cc(F)ccc3C)C2)n1 (stereo unspecified) | 90.4% (active)

SMILES | inhibition
NC(=NC(=O)c1ccccc1)C1=C(O)CCC1=O | 0%
CCN(c1ccccc1)S(=O)(=O)c1ccc(NC(=O)C(C)(C)C)cc1 | 31.5%
COc1cccc(-c2nnc(SCCOc3ccc4c(C)cc(=O)oc4c3)o2)c1 | 42.3%
CSCc1cc(N(C)C)nc(SCc2ccc(Cl)cc2Cl)n1 | 56.7% (active)
O=C(OCc1cc2ccccc2[nH]c1=O)c1cccnc1 | 12.7%
CCC(=O)c1ccc(OCC(O)CN2CCN(c3cccc(C(F)(F)F)c3)CC2)cc1 (stereo unspecified) | 22%
COc1ccccc1NC(=O)CSc1nnc(Cc2cccn2C)n1-c1ccc(F)cc1 | 62.7% (active)
O=c1cccc(-c2ccc(Br)cc2)o1 | -19.8%
O=C1c2cccnc2C(Nc2ccc(S(=O)(=O)N3CCCCCC3)cc2)N1Cc1ccccc1 (stereo unspecified) | 53.4% (active)
CC1Cc2cc(/C(O)=C3\C(=O)C(=O)N(CCN4CCOCC4)C3c3ccccc3F)ccc2O1 (stereo unspecified) | 0.8%
OC(C#CCN1CCOCC1)(c1ccccc1)C1CCCCC1 (stereo unspecified) | 30%
Nc1nc(C23CC4CC(CC(C4)C2)C3)cs1 | 73.6% (active)
CCC(C(=O)N1CCOCC1)n1c(C(=O)OC)cc2occc21 (stereo unspecified) | 12.8%
CCOC(=O)c1c(C(C#N)C#N)cc(C)nc1C | 41.1%
Cc1nc(Cl)c2oc3ccccc3c2n1 | 9%
COc1ccc(C2CC(c3ccc(C)cc3)Nc3ncnn32)cc1 (stereo unspecified) | 65.4% (active)
O=C(CCCOc1ccccc1)NCc1ccco1 | 18.1%
CCOc1ccc(C(O)Cn2c(=N)n(CCN3CCCCC3)c3ccccc32)cc1 (stereo unspecified) | 23.4%
Cc1cccc(N2C(=O)SC(N(CC(=O)O)c3cccc(C)c3)C2=O)c1 (stereo unspecified) | 30.8%
Cc1ccc2c(c1)N(CC(=O)N1CCCc3ccccc31)C(=O)C(C)O2 (stereo unspecified) | 22%
Cn1c(=O)c2c(nc(SCCNS(=O)(=O)c3ccccc3)n2C)n(C)c1=O | 42.7%
CCOC(=O)CCc1c(C)c2ccc(OCc3nn[nH]n3)c(C)c2oc1=O | 86.3% (active)
CCOC(=O)NCc1ccc2c(c1)OCO2 | 10.7%
CCC(C)(C)n1nnnc1CN1CCN(c2nc3ccc(C)cc3cc2C#N)CC1 | 8.7%
CCOCCCNS(=O)(=O)Cc1ccccc1 | -1.6%
c1ccc(CSc2ncnc3c2sc2nc(N4CCOCC4)c4c(c23)CCCC4)cc1 | 10.4%

SMILES | inhibition
CCN1CCCC1CNC(=O)c1cc2c(=O)n(C)c3ccccc3c2n1C (stereo unspecified) | 8.3%
COC(=O)c1sccc1NC(=O)c1cc(OC)c(OC)c(OC)c1 | 7.6%
CCN(CC)S(=O)(=O)c1cccc(C(=O)NCC(=O)OCC(=O)NCc2ccccc2)c1 | 63.3% (active)
Nn1c(Cc2cccc3ccccc23)nnc1SCC(=O)N1CC(=O)Nc2ccccc21 | -64.6%
C=CCSC1=C(C#N)C(c2cc(Br)c(O)c(OC)c2)CC(=O)N1 (stereo unspecified) | 39.1%
CC1(C)Cc2c(sc3nc4n(c(=N)c23)CCCCC4)CO1 | 3.2%
COc1ccc(N(CC(=O)NC(C)(C)C)C(=O)c2ccco2)cc1 | 9.6%
COc1ccc(S(=O)(=O)NC(CC(=O)NCc2ccccc2OC)c2ccco2)cc1 (stereo unspecified) | -43.6%
CC1CN(c2nc(-c3ccccc3)nnc2-c2ccccc2)CC(C)O1 (stereo unspecified) | 14.1%
O=C(CSc1nc2ccccc2[nH]1)c1cccs1 | 29.8%
CCOC(=O)N1CCC(NC(=O)COc2cc(=O)n(C)c3ccccc23)CC1 | -30.2%
CCOC(=O)C1CCN(C(=O)Cn2cc(C#N)c3ccccc32)CC1 | -6.6%
Clc1ccccc1SCc1nc2ccccc2[nH]1 | 36.9%
O=C(Cn1nnc2ccccc2c1=O)Nc1cc(C(F)(F)F)ccc1N1CCOCC1 | 60.7% (active)
C#CCNc1nc(C(C)C)nc2c1nnn2Cc1ccccc1F | 40.2%
Cc1ccc(C(=O)c2c(NC(=O)c3ccncc3)sc3c2CCCC3)cc1 | 67.8% (active)
Cn1c2ccccc2n2c(=O)c(=O)n(CC(=O)c3ccc(F)cc3)nc12 | -18%
c1ccc2c(-c3nn4nnnc4c4ccccc34)cccc2c1 | 13.8%
COc1ccc([N+](=O)[O-])cc1C1NN=C(c2cccc3ccccc23)S1 (stereo unspecified) | -70.8%
CN(CCc1ccccn1)S(=O)(=O)c1ccc2c3c(cccc13)C(=O)N2 | 70.5% (active)
CCOc1ccc2nc(SC(CC)C(=O)Nc3cc(C)on3)sc2c1 (stereo unspecified) | -4.1%
COCCOC(=O)c1sc(=S)n(CCOC)c1N | 1%
C=CCNc1ncnc2ccc(Br)cc12 | -10.3%
O=C(Oc1ccccc1)Oc1ccc2c(c1)oc(=O)c1ccccc12 | -55.2%
O=C(NCCOc1ccccc1)c1ccccc1 | -2.4%
CC1CCN(c2oc(-c3ccccc3F)nc2C#N)CC1 | 80% (active)

SMILES | inhibition
CN(C(=O)c1ccccn1)c1nnc(-c2ccccn2)s1 | 2.1%
CS(=O)(=O)N(CC(=O)N1CCN(Cc2ccc3c(c2)OCO3)CC1)c1ccc2c(c1)OCO2 | 7.2%
COc1ccc(NC(=O)CSc2nc(NS(=O)(=O)c3ccc(C)cc3)cc(=O)[nH]2)cc1 | 91.7% (active)
CCn1c(=O)cc(O)c2ccccc21 | -18.7%
O=C(CSc1n[nH]c(-c2cccnc2)n1)Nc1ccnc2ccccc12 | 91.5% (active)
C=CCn1c(SCc2nnc(-c3ccccc3)o2)nnc1C(O)c1ccccc1 (stereo unspecified) | 59% (active)
CC1CCc2c(sc3nc4n(c(=O)c23)CCS4)C1 (stereo unspecified) | 28.1%
C=CCNc1nc(C)nc(OC)n1 | -13.4%
CC(=O)N1Cc2ccccc2CC1C(=O)O (stereo unspecified) | -18.6%
O=C(c1ccco1)N1CCN(CC(=O)N(C2CCCCC2)C2CCS(=O)(=O)C2)CC1 (stereo unspecified) | -18.6%
Cc1cc(Cl)c(S(=O)(=O)NCc2cccnc2)cc1OCC(N)=O | -9.2%
CCOC(=O)N1CCN(C(=O)c2cc3c(ccc4ccccc43)oc2=O)CC1 | 45.9%
CSc1ccc(CCNC(=O)C2CCN(c3nnc(-n4cccc4)s3)CC2)cc1 | 37%
CC(=O)CSc1nnc(CSc2ncccn2)n1C1CCCCC1 | -10.7%
CCCC(=O)Nc1ccc(C(=O)NCCCn2ccnc2)cc1 | 42.1%
CCN1CCN(C(=O)/C=C\C(=O)O)CC1 | -4.2%
O=C(CC(Cc1ccccc1)C(=O)O)NCCc1ccc2c(c1)OCO2 (stereo unspecified) | 75.5% (active)
CN1CCCN(S(=O)(=O)c2ccc3c(c2)OCCO3)CC1 | -7.5%
CCn1cc(C(=O)NCC2CCCO2)c(=O)c2cc(S(=O)(=O)N3CCCCC3)ccc21 (stereo unspecified) | 44%
CCOc1cccc(-c2nnc3sc(COc4ccc(OC)cc4)nn23)c1 | 20.9%
O=C(NCC1CCCO1)C(C(=O)c1ccccc1)n1cc(Cl)ccc1=O (stereo unspecified) | -9.3%
Cc1nc(SCC(=O)Nc2cc(C)on2)c2c(C)c(C)sc2n1 | 14%
O=C(c1ccc(S(=O)(=O)N2CCOCC2)cc1)N1CCN(c2ccccc2)CC1 | -4.5%
